# According to PubChem BioAssay AID2642 (Johns Hopkins Ion Channel Center, 2010):
# The whole screen tested about 310,000 compounds, of which about 3,900 (1.3%) were called active.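 The calls were made as follows: active = compounds whose thallium flux B-score, printed positive for inhibition, exceeds three library SD while starting fluorescence stays within three; inactive = the rest.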 The list comes from a sample in which actives are over-represented; it also holds similar structures and randomly drawn compounds.
# Target: Potassium voltage-gated channel subfamily KQT member 1 (Homo sapiens) (UniProt P51787)
# Experiment: inhibitors of human KCNQ1 channel, primary screen, cell-based, thallium flux, high-throughput (AID 2642);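 also: channel opened by potassium depolarization with thallium stimulus after 20 min compound exposure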
# Conditions: CHO-K1 KCNQ1, FluxOR thallium flux fluorescence, at 10 µM; active compounds read high
# Sequence of Potassium voltage-gated channel subfamily KQT member 1 (Homo sapiens) (P51787 whole entry, looked up): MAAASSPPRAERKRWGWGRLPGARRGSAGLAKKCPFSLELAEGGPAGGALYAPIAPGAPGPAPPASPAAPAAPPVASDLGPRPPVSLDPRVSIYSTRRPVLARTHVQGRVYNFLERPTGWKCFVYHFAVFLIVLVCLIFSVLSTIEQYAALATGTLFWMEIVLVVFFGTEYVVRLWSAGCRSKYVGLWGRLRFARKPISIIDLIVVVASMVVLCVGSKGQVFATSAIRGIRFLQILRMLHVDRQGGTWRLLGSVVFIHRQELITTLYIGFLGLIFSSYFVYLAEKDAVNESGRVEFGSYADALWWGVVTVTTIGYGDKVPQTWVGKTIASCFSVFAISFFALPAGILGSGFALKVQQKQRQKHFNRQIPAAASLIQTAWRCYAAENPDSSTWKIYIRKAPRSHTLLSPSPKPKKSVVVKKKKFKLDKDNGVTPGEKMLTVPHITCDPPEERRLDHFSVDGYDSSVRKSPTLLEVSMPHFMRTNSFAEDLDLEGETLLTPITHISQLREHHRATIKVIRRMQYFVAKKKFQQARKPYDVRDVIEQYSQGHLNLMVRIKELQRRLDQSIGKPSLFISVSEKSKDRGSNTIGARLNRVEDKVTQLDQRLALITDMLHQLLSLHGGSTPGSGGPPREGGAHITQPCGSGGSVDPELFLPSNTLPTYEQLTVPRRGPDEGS
row,SMILES,B-score
1,CC(=O)Nc1ccc(N2CCOCC2)c(C(=O)Nc2cccc(C)c2)c1,inactive
2,O=C(CCN1c2ccccc2Sc2ccccc21)Nc1ccccc1,12 (active)
3,CNc1nc2c(C)cccn2c(=O)c1C=Nc1ccc(OC)cc1,inactive
4,CN(c1cccc(NC(=O)Nc2ccc(Cl)cc2)c1)S(C)(=O)=O,10 (active)
5,COc1ccccc1C(c1nnnn1CC1CCCO1)N1CCN(c2ccccc2)CC1 (configuration not stated),inactive
6,Cc1nn(CC(=O)NCC2CCCO2)c(=O)c2cc3ccccc3n12 (configuration not stated),inactive
7,CCCCN1C(=O)c2ccc(C(=O)Nc3ccc(S(=O)(=O)N(C)C)cc3)cc2C1=O,inactive
8,CCn1c(C)c(C)c2cc(C(=O)N3CCN(c4cccc(C)c4C)CC3)ccc21,10 (active)
9,CCc1ccc(CN(C)C(=O)C2CCC(=O)N(Cc3cccc(OC)c3)C2)nc1 (configuration not stated),inactive
10,O=[N+]([O-])c1cc(Br)c(O)c(/C=N/Nc2nc3ccccc3s2)c1,12 (active)
11,CCOc1ccc(CN2CCN(Cc3c[nH]c4ccccc34)CC2)cc1,12 (active)
12,CCCCCCCCCCOC(=O)Cn1c(COc2ccc(C)cc2)[n+](C)c2ccccc21,inactive
13,O=[N+]([O-])/C=C/c1ccc2c(ccn2Cc2ccccc2)c1,inactive
14,COC(=O)c1ccc(CN2CCCC(C(=O)Nc3cccc(-n4cnnn4)c3)C2)cc1 (configuration not stated),inactive
15,O=C1CCN(Cc2ccccc2)CCN1[C@H](CSc1ccccc1)c1ccccc1,inactive
16,COc1ccc(CC(=O)Nc2nc(-c3ccc(F)c(F)c3)cs2)cc1OC,9 (active)
17,Cc1nn(CC(=O)NCCc2ccccc2)c(=O)c2cc3occc3n12,inactive
18,COc1ccccc1NC(=O)C[n+]1ccccc1,inactive
19,Cc1ccc(CSc2nc(-c3ccccc3)c(C#N)c(=O)[nH]2)cc1,inactive
20,CC(=O)c1c(C)n(-c2ccc(C)cc2)c2ccc(O)cc12,inactive
21,O=C(c1ccc2c(c1)N(Cc1ccc(F)cc1)C(=O)c1ccccc1S2(=O)=O)N1CCN(c2ccccn2)CC1,inactive
22,COCCNC(=O)C(c1ccc(O)cc1)N(C(=O)CCC(=O)Nc1nccs1)c1ccc(C)cc1 (configuration not stated),inactive

row,SMILES,B-score
1,Cc1nc(Nc2ccc3c(c2)OCCO3)c2nnn(Cc3ccccc3Cl)c2n1,7 (active)
2,CCOC(=O)c1cn(CC)c2cc(F)c(F)cc2c1=O,inactive
3,O=C1C2C3C=CC(C4CC34)C2C(=O)N1c1nccs1 (configuration not stated),inactive
4,O=C(O)CC12CC3CC(C1)CC(n1ncc(NCc4ccc(F)cc4)c(Cl)c1=O)(C3)C2,inactive
5,O=C(CN1CCCCCC1)NCCN1C(=O)S/C(=C\c2ccccc2Cl)C1=O,inactive
6,O=C(NNC(=O)c1cc(-c2ccccc2Cl)nc2ccccc12)c1csc(N2CCOCC2)n1,inactive
7,Cc1cccc(C(=O)NNC(=O)CSc2nnc(C(C)C)n2C)c1,inactive
8,Cc1ccc(C(=O)c2c(NC(=O)c3ccccc3)sc(C)c2C)cc1,6 (active)
9,Cc1cnc(C(=O)OCC(=O)NCCCc2ccccc2)cn1,inactive
10,CCOc1ccc(OCCSc2nc3ccccc3n2CC(=O)O)cc1,inactive
11,CCOC(=O)C(C)n1cnc2scc(-c3ccc(C)c(C)c3)c2c1=O (configuration not stated),6 (active)
12,O=C(c1c(F)cccc1Cl)N1CCN(c2ccccn2)CC1,inactive
13,CCCCOc1ccc(C(=O)NN2CCN(C)CC2)cc1,inactive
14,CCOc1cc(CN2CCCC(CO)(Cc3ccc(F)cc3F)C2)ccc1OC (configuration not stated),inactive
15,Cc1ccccc1NS(=O)(=O)CCCCC(Cl)(Cl)Cl,inactive
16,COCc1c(C(=O)OCc2c(C)noc2C)oc2ccccc12,inactive
17,O=C(CNS(=O)(=O)c1ccccc1)N1CCN(C(=O)c2ccco2)CC1,inactive
18,CCOC(=O)c1ccc2c(c1)nc(C)n2CC,inactive
19,CS(=O)(=O)N(CC(=O)Nc1ccc(Cl)c(Cl)c1)C1CCCCC1,7 (active)
20,Cc1cc2nc3c(=O)n(Cc4ccccc4)c(=O)[nH]c3nc2cc1N,8 (active)
21,NC(=O)C1CCN(C(=O)CC2C(=O)NCCN2Cc2cccc(Oc3ccccc3)c2)CC1 (configuration not stated),inactive
22,COc1ccc(CNc2ccc3c(c2)CCC3)cc1OC,inactive

row,SMILES,B-score
1,CS(=O)(=O)N1CCc2nc(-c3ccccc3)sc2C1,inactive
2,c1ccc2c(C[n+]3csc4ccccc43)cccc2c1,inactive
3,COC(=O)c1ccc(NC(=O)c2ccccc2NS(=O)(=O)c2ccccc2)cc1,inactive
4,CCS(=O)(=O)C1=NSC2=NC(=O)/C(=C\c3ccc(OS(=O)(=O)c4ccccc4)cc3)C(=N)N21,inactive
5,O=C(CCC1CCCCC1)Nc1cc(C(F)(F)F)ccc1N1CCOCC1,inactive
6,Cn1nccc1CNC(=O)c1ccnn1C,inactive
7,NS(=O)(=O)c1cc(C(=O)NCCOc2ccccc2)c(Cl)cc1Cl,inactive
8,Cc1cc(C)n2nc(C(=O)OC(C)C(=O)c3cc(C)c(C)cc3C)nc2n1 (configuration not stated),inactive
9,N#C/C(=C\c1ccc(N2CCOCC2)o1)C(=O)N1CCOCC1,7 (active)
10,CC(=O)NCC(=O)NC1CCCc2c1cnn2-c1ccccc1F (configuration not stated),inactive
11,Cc1nc(-c2ccc(Cl)cc2)sc1C1(C)CC(c2ccc(Br)cc2)=NO1 (configuration not stated),inactive
12,O=C(CCNC(=O)c1ccc(Br)cc1)NCCCc1ccccc1,inactive
13,Cc1cc(C)cc(N(CC(=O)N2CC=C(c3ccccc3)CC2)S(=O)(=O)c2c(C)noc2C)c1,6 (active)
14,Cc1ccccc1CCNC(=O)C1CCC(=O)N(Cc2ccc(Cl)cc2)C1 (configuration not stated),inactive
15,COc1ccc(OC)c(C(=O)NC(CC(N)=O)c2ccc(N3CCC(N4CCCCC4)CC3)c([N+](=O)[O-])c2)c1 (configuration not stated),inactive
16,O=C(Nc1cccc(Cl)c1)c1cc(S(=O)(=O)N2CCCCC2)c[nH]1,inactive
17,Cc1ccc2c(c1)N(CCCC(=O)NCc1cccnc1)C(=O)CO2,inactive
18,O=S(=O)(c1cccc2nonc12)N1CCN(c2cccc(Cl)c2)CC1,inactive
19,N#Cc1c(/N=C/N2CCCC2)oc(-c2ccccc2)c1-c1ccccc1,7 (active)
20,CN(c1ccc(OCC(=O)O)cc1)S(=O)(=O)c1ccc2ccccc2c1,inactive
21,CCCCn1ccnc1C(=O)c1cccc(S(=O)(=O)N2c3ccccc3CC2C)c1 (configuration not stated),6 (active)
22,COCOc1cc(O)c(C(=O)/C=C/c2ccc(OCOC)c(OCOC)c2)c(OCOC)c1,inactive

row,SMILES,B-score
1,CCOc1ccc(C(CCc2ccccc2)NC(=O)c2ccc(OC)c(OC)c2)cc1OCC (configuration not stated),inactive
2,CC(NC(=O)COC(=O)C1CCN(S(=O)(=O)c2ccccc2C(F)(F)F)CC1)c1ccccc1 (configuration not stated),inactive
3,O=C(CC1C(=O)NCCN1C(=O)c1ccc([N+](=O)[O-])cc1)Nc1cccc(Cl)c1 (configuration not stated),inactive
4,C/C(N)=C(/C#N)C(=O)COC(=O)C1CCN(C(=O)c2ccc(Cl)cc2)CC1,inactive
5,COc1ccc(C2=NOC(Cn3nc(C(=O)NCc4ccc5c(c4)OCO5)cc3-c3ccccc3)C2)cc1 (configuration not stated),inactive
6,Cc1ccc(OCCCCN2CCCCC2)c(Br)c1,inactive
7,Cc1ccc(C)c(N2CCN(S(=O)(=O)c3c(C)[nH]c(C)c3C(=O)N3CCCC3)CC2)c1,inactive
8,CCOC(=O)/C(C#N)=C/c1ccc(N2CCN(Cc3ccccc3)CC2)cc1,inactive
9,OCCN1CCN(c2nnc(-c3ccccc3)c3ccccc23)CC1,inactive
10,COc1cc(CC(=O)Nc2nc(-c3ccc(F)c(F)c3)cs2)cc(OC)c1OC,inactive
11,COC(=O)CNS(=O)(=O)c1ccc(OC)cc1,inactive
12,O=C(CN1C(=O)S/C(=C\c2ccccc2Cl)C1=O)NC1C=CS(=O)(=O)C1 (configuration not stated),inactive
13,C=CCOC(=O)C1=C(C)OC(N)=C(C#N)C1c1ccc(F)cc1 (configuration not stated),inactive
14,Cc1ccc(-n2ncc(C(=O)NC3CC3)c2C2CCN(C(=O)OC(C)(C)C)CC2)c(C)c1,inactive
15,CCc1ccc(NC(=O)COC(=O)c2cccs2)cc1,inactive
16,Cc1ccc(-c2csc(NC(=O)C3=COCCO3)n2)cc1C,12 (active)
17,CC1CCC2(CC1)NC(=O)N(CC(=O)c1cccn1C)C2=O (configuration not stated),7 (active)
18,COc1ccc(CC(=O)N/N=C/c2cc([N+](=O)[O-])cc(Br)c2O)cc1,inactive
19,CN(C)NC(=O)c1csnc1-c1c(Cl)cccc1Cl,inactive
20,COc1ccccc1CNC(=O)C1Cc2ccccc2C(=O)O1 (configuration not stated),inactive
21,Cc1ccc(NC(=S)NC(NC(=O)Cc2cccc3ccccc23)C(Cl)(Cl)Cl)cc1 (configuration not stated),inactive
22,CCOc1ccc(-c2cc(C(=O)N/N=C/c3ccc(O)cc3)c3ccccc3n2)cc1,inactive

row,SMILES,B-score
1,O=C(NCC(c1ccco1)N1CCc2ccccc21)c1cccc(F)c1 (configuration not stated),inactive
2,CCCCCC(O)c1cccc(OCc2ccc3ccccc3n2)c1 (configuration not stated),6 (active)
3,COCCSc1nnc(NC(=O)c2cc(OC)c(OC)cc2[N+](=O)[O-])s1,inactive
4,COc1ccc(C)cc1NC(=S)Nc1ccccc1SC,inactive
5,CCOC(=O)c1c(NC(=S)NC)sc2c1CCCC2,inactive
6,COCc1cc(C)n(CC(=O)NCC2CCCO2)c(=O)c1C#N (configuration not stated),6 (active)
7,COC(=O)c1ccc(COC(=O)C2CCN(S(=O)(=O)c3c(Cl)cccc3Cl)CC2)o1,inactive
8,O=C(CCCN1C(=O)/C(=C\c2ccccc2)SC1=S)Nc1ccccc1O,inactive
9,COc1ccccc1N1CCN(C(=O)c2cc3c(-c4ccc(Cl)cc4)nn(C)c3s2)CC1,inactive
10,Cc1cc(=O)oc2cc(OCC(=O)N3CCN(c4ccc(F)cc4)CC3)c(Cl)cc12,inactive
11,CCC1C=C(c2ccccc2)C=CN=C1N(CC)CC (configuration not stated),inactive
12,Cc1cc(C)cc(NS(=O)(=O)Cc2ccccc2)c1,inactive
13,CC(C(=O)NC1CCCC1)N(c1ccc(Oc2ccccc2)cc1)S(C)(=O)=O (configuration not stated),inactive
14,CN(C)C(=O)c1ccc(NC(=O)c2ccccc2-c2ccccc2)cc1,inactive
15,CC(C)(C)c1ccc(SCCc2ccncc2)cc1,inactive
16,CCOc1cc(C2C(C(=O)OC(C)C)=C(C)NC3=C2C(=O)CCC3)cc([N+](=O)[O-])c1O (configuration not stated),inactive
17,CCCCSc1[nH]c(=O)c(C(=O)OCC)cc1C#N,inactive
18,COC(=O)C[n+]1cccc2ccccc21,8 (active)
19,O=C(Nc1ccc(F)cc1)c1cccnc1N1CCOCC1,10 (active)
